# Compounds with a hit are over-represented: about 4.3% of the library has one in this group of screens.
# NALP1 inh: NALP1 inhibition. AID 2071. hit rate 0.61% among 280,000. S. cerevisiae NALP1/ASC/caspase-1 growth, X-gal OD620, 72 h. inhibition, % at 10 µM; in the data active = inhibition mostly above about 24%, no sharp cut-off; inactive = mostly below about 32%
# dFosB act: enhances mouse delta FosB homodimer DNA binding; activation, % at 25 µM; hit rate 0.99% among 340,000; P13346; purified delta FosB, TAMRA-CDK5 oligo fluorescence polarization; percent of positive-control signal above neutral wells;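 active = mean activation above about 17%, with every replicate also reaching it, limit read from the data, passing the limit was not always enough; inconclusive = only one of the two conditions met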
# Target sequence (P13346 whole entry, looked up): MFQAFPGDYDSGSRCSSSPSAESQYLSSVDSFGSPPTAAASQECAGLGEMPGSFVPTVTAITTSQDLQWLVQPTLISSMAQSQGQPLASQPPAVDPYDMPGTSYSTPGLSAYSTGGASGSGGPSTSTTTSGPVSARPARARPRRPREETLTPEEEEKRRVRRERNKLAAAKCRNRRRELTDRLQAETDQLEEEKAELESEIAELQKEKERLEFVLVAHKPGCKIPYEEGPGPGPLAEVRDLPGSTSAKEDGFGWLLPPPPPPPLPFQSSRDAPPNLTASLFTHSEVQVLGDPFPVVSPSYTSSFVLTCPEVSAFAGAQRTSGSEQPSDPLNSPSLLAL
# CR mimetic SO: lowers age-related superoxide in aged yeast cells | S. cerevisiae aged cells, superoxide DHE fluorescence; hits give low values | superoxide response (% of plate mean), % at 10 µM | hit rate 0.18% among 330,000;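 active = superoxide response under a set limit, about three screen SD below normal, cut at about 65% in these data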;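 also: yeast aged for seven days with compound at 30 °C before DHE staining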
# NR3A LBD binder: NR3A (human) ligand-binding domain modulation; NR3A LBD differential scanning fluorimetry, Tm shift; 0% = protein alone, 100% = glycine-bound protein; Tm shift relative to glycine control, % at 25 µM; hit rate 2.5% among 340,000; AID 1259313;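 active = melting temperature shift of at least 10% of the positive control shift, at one fixed dose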
# UBC13 inh: human UBC13 polyubiquitination inhibition; P61088; UBC13 polyubiquitin chain formation, TR-FRET; inhibition, % at 20 µM; hit rate 0.47% among 330,000; in the data active = inhibition above about 45%, passing the limit was not always enough; inconclusive = no clear call, values can overlap the other calls
# Target sequence (P61088 whole entry, looked up): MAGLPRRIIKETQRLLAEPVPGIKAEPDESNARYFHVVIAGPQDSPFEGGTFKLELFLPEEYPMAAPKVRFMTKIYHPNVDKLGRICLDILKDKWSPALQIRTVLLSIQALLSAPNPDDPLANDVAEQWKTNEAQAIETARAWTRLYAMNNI
# A number is an active result; i = inactive; ? = inconclusive; nt = no result shown; ! = not active in a repeat.
SMILES,NALP1 inh,dFosB act,CR mimetic SO,NR3A LBD binder,UBC13 inh
O=C(c1ccc(F)cc1)C1CCN(C(=O)c2ccccc2F)CC1,i,i,i,i,i
N#Cc1ccc(-c2nc3ccccc3c(=O)n2O)cc1,i,i,i,i,i
CC(Sc1n[nH]c(N)n1)C(=O)Nc1cccc2ccccc12 (stereo not given),nt,i,i,i,i
C=C(C)C(O)CC/C(C)=C/Cc1c(O)ccc(C(=O)/C=C/c2ccc(O)cc2)c1O (stereo not given),nt,i,i,15,i
N/C(Cc1ccc([N+](=O)[O-])cc1)=N\OC(=O)c1ccccc1Br,68,i,i,12,i
N#C/C(=C/c1ccc(-c2ccc(S(N)(=O)=O)cc2)o1)C(=O)Nc1ccccc1,i,?,i,23,i
COc1ccc(C2(c3ccc(OC)cc3)NC(=O)N(CC(=O)NCC(C)c3ccccc3)C2=O)cc1 (stereo not given),nt,i,i,25,i
CN(C)c1ccc(NS(=O)(=O)c2ccc(-c3csnn3)cc2)cc1,43,nt,i,i,i
O=c1[nH]c2ccccc2c2cn(-c3ccccc3)nc12,i,i,i,i,i
CCCc1ccc(-c2cc(NC(=O)CSc3n[nH]c(N)n3)n(-c3ccccc3)n2)cc1,i,i,i,18,i
Cc1ccc(S(=O)(=O)N(C)CC(=O)NCCCn2ccnc2)cc1,i,i,i,i,i
CCCCc1cc2c(c(NC(C)=O)n1)c(=O)oc1ccccc12,i,nt,i,nt,i
CCOC(=O)c1sc(-c2ccccc2)cc1NC(=O)Nc1ccccc1,i,i,i,15.5,nt
C=CCn1c(SCC(=O)NCC(c2ccccc2)N(C)C)nnc1C1CCCCC1 (stereo not given),nt,i,i,i,i
O=C(Nc1cc(-c2ccccc2)[nH]n1)c1ccccc1F,nt,nt,i,24,i
CCC1CCc2c(sc(NC(=O)C3c4ccccc4Oc4ccccc43)c2C(N)=O)C1 (stereo not given),i,i,i,16.8,i
CCOCCCn1c(=NC(=O)c2cccnc2)c(C(=O)OCC)cc2c(=O)n3ccccc3nc21,i,i,i,14!,i
COc1ccc(CNC(=O)C[C@H]2C(=O)N(CCc3ccccc3)C[C@@H]2Cc2ccccc2)cc1,i,i,i,i,i
O=C(C[n+]1ccccc1)N/N=C/c1ccc(Cl)cc1,nt,i,i,i,i
Cc1ccc(NC(=O)CSc2nnc(-c3cc(C)on3)o2)cc1,i,i,i,i,i
C=CCNc1nc(Cl)nc(Nc2ccc(OC)cc2)n1,i,i,i,i,i
COc1ccc2nc(Nc3ccc4c(c3)OCO4)sc2c1,nt,i,i,16,i
O=[N+]([O-])c1ccc(CNc2ccc(F)cc2)s1,i,i,i,i,i
COc1ccc2nc(NC(C)=O)sc2c1,i,i,i,i,i
COc1cc(C(=O)NCCOc2ccc(F)cc2)c(Br)c(OC)c1OC,i,i,i,i,i
SMILES,NALP1 inh,dFosB act,CR mimetic SO,NR3A LBD binder,UBC13 inh
O=C1CC2(CCN(C(=O)C3CC(=O)N(c4ccccc4)C3)CC2)Oc2ccccc21 (stereo not given),nt,i,i,i,i
COc1cccc(C(=O)Nc2nc3ccccc3s2)c1,i,i,i,i,i
COC(=O)c1ccc(NC(=O)Cc2ccc(C)cc2)cc1,35,i,i,i,i
C[C@@H]1CN([C@H](C)CO)C(=O)c2cc(NC(=O)Nc3cccc4ccccc34)ccc2O[C@H]1CN(C)Cc1ccc(C(F)(F)F)cc1,nt,i,i,23,i
Cc1ccc(C(=O)C(C)Sc2nnc(N)s2)cc1 (stereo not given),i,i,i,i,i
COc1cc(N=c2ssnc2Cl)c(OC)cc1Cl,i,i,i,19.0,i
Cc1ccc(-c2ccc(/C=N/NC(=O)c3ccccc3O)o2)cc1,i,nt,i,nt,i
CCc1ccc(NC(=O)C2CC(=O)Nc3ncnn32)cc1 (stereo not given),i,i,i,21,i
CCN(C[C@H]1N[C@@](CC)(C(=O)OC)[C@H]2C(=O)N(C)C(=O)[C@@H]12)S(=O)(=O)c1ccc(C(C)(C)C)cc1,nt,i,i,18,i
O=C(CCc1ccccc1)NC(NC(=S)Nc1ccc(Br)cc1)C(Cl)(Cl)Cl (stereo not given),i,i,i,13.7,i
Cn1nnc2cc(NC(=O)Nc3cccc(Cl)c3)ccc21,i,i,i,27,i
Cc1ccc(NC(=O)Cn2cnc3cc([N+](=O)[O-])ccc3c2=O)cc1,37,i,i,i,i
CCN(CC)C(=O)Oc1ccc(Cl)c2cccnc12,i,i,i,i,i
NC(=O)c1ccc2nc(NC(=O)c3ccc(N)cc3)sc2c1,i,i,nt,14,i
O=C(Nc1ccccc1)N1CCc2ccccc2C1,50,i,i,i,i
O=[N+]([O-])c1ccc2nc(-c3ccccc3)[nH]c2c1,i,i,i,16.5,i
O=c1[nH]cnc(O)c1C(c1ccc2c(c1)OCO2)c1c(O)nc[nH]c1=O,28,i,i,i,i
Clc1cccc(-c2nc3nc4ccccc4nc3n2Cc2ccccc2)c1,i,i,i,12,i
O=C(COC(=O)c1ccc(NS(=O)(=O)c2cccs2)cc1)Nc1nc2c(F)c(F)c(F)cc2s1,i,37,nt,i,nt
CCOc1ccc(OCC)c(NC(=O)CN2CCN(CC(=O)NC(C)C)CC2)c1,i,i,i,i,i
Cc1ccc2cc(CCNC(=O)c3cc4ccccc4o3)c(=O)[nH]c2c1C,i,i,i,i,i
CCOc1ccc(C(=O)Nc2nnc(NC(=S)Nc3ccccc3)s2)cc1,i,i,i,34,i
CC1(C)N=C(SCC(=O)Nc2ccc(Cl)cc2)C(c2ccccc2)=N1,i,i,i,i,i
NC(=O)c1c(NC(=O)CN2CCOCC2)sc2c1CCC2,i,i,i,i,i
CN(C)CCN(C(=O)c1ccc2ccccc2c1)c1nc2cc3c(cc2s1)OCCO3,i,i,i,13,i
SMILES,NALP1 inh,dFosB act,CR mimetic SO,NR3A LBD binder,UBC13 inh
Cn1c2ccccc2c2cc(/C=N/NC(=O)c3ccc(N)cc3)ccc21,i,i,i,16.8,i
CNC(=O)c1c(NC(=O)CCS(=O)(=O)c2ccc(Cl)cc2)sc2c1CCN(C(=O)OC)C2,nt,i,i,10,i
Oc1ccc(-c2nccc(-c3ccc(Cl)cc3Cl)n2)cc1,i,i,i,i,i
O=C(NCCc1ccccc1F)C1CCC(=O)N(CCCN2CCCC2=O)C1 (stereo not given),i,i,i,i,i
CN1/C(=C\C(=O)c2cccc([N+](=O)[O-])c2)Sc2ccccc21,i,i,i,12,i
CCCCC(CCC(=O)O)(C(=O)OCC)c1csc(Nc2ccc(C)cc2)n1 (stereo not given),i,i,i,i,i
C/C(Cn1nc([N+](=O)[O-])cc1C)=N\NC(=O)COc1ccccc1[N+](=O)[O-],i,i,i,i,i

# Assay outcomes from PubChem BioAssay.
